This note sets out measurements from PubChem BioAssay (NCI).

Compounds without any hit were thinned out: in the full panel of roughly 83,000, 20% have a hit.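 Single-dose data. Exposure time 48 hours. Values below 10 considered active.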 Values without a mark were called inactive. Active and inactive are the calls of the source.

Among the test systems are NCI-H23 lung; NCI-H226 lung; NCI-H322M lung; HOP-62 NSCLC; NCI-H460 lung; HOP-92 NSCLC; NCI-H522 lung; A549/ATCC NSCLC; 786-0 renal; COLO 205 colon; DU-145 prostate; K-562 leukemia; MALME-3M melanoma; MDA-MB-231 breast; RXF 393 renal; SF-268 CNS; SF-539 CNS; UACC-257 melanoma; M14 melanoma; SF-295 CNS.
Common to all, as to experiment: NCI-60 one-dose screen, 48 h (100 = growth as untreated, 0 = no growth, -100 = all killed)
What all share (details): 10 µM unless noted

For `COc1ccc2c(c1)C/C(=C\c1cc(-c3cc(OC)c(OC)c(OC)c3)n[nH]1)C2=O`, the growth was 90.2% in the test with NCI-H23 lung; 82.3% in the test with NCI-H226 lung; 93.9% with NCI-H322M lung; 103% in the test on HOP-62 NSCLC; 106% in the test on NCI-H460 lung; 79.1% in the test with HOP-92 NSCLC. In addition, the growth in the test on NCI-H522 lung was 60.6%; in the test with A549/ATCC NSCLC it was 92.9%; in the test on 786-0 renal, 95.9%; in the test on COLO 205 colon it was 109%; in the test on DU-145 prostate, 113%; with K-562 leukemia, 53.7%. Also, the growth is 108% with MALME-3M melanoma; 78.9% with MDA-MB-231 breast; 94.9% in the test with RXF 393 renal; 100% with SF-268 CNS; 89.5% with SF-539 CNS; 97.3% in the test with UACC-257 melanoma. Moreover, in the test with M14 melanoma, the growth is 100%.

As for `C[N+](C)(CCCCCC[N+](C)(C)C1c2ccccc2-c2ccccc21)C1c2ccccc2-c2ccccc21`, the growth with NCI-H23 lung is 103%; in the test on NCI-H226 lung it was 108%; in the test on NCI-H322M lung, 131%; with HOP-62 NSCLC it was 113%; in the test on NCI-H460 lung it was 109%; in the test with HOP-92 NSCLC, 117%. Further, the growth is 80.9% with NCI-H522 lung; 102% in the test with A549/ATCC NSCLC; 112% with 786-0 renal; 106% with COLO 205 colon; 118% in the test with DU-145 prostate; 99.5% in the test with K-562 leukemia. Moreover, the growth in the test with MALME-3M melanoma is 104%; with MDA-MB-231 breast, 115%; in the test with RXF 393 renal, 113%; in the test with SF-268 CNS, 111%; in the test with SF-539 CNS, 102%; with UACC-257 melanoma, 103%. Besides, in the test with M14 melanoma, the growth is 106%.

As for `O=C(CI)Nc1ccc(O)c2ccccc12`, the growth in the test with NCI-H23 lung was -7.45% (active); with NCI-H226 lung it was -13.1% (active); with NCI-H322M lung it was 104%; with HOP-62 NSCLC it was 46.9%; with NCI-H460 lung it was 32.5%; in the test with HOP-92 NSCLC, -24.8% (active). For the same compound, the growth is -79.4% (active) with NCI-H522 lung; 64.8% with A549/ATCC NSCLC; -22.5% (active) with 786-0 renal; -85.6% (active) in the test with COLO 205 colon; 41.9% with DU-145 prostate; -16.2% (active) with K-562 leukemia. The growth was -14% (active) in the test on MALME-3M melanoma; -11.8% (active) with MDA-MB-231 breast; -89.7% (active) in the test on RXF 393 renal; -0.419% (active) with SF-268 CNS; -28.6% (active) in the test with SF-539 CNS; 10.7% with UACC-257 melanoma. Further, the growth with M14 melanoma is -58.9% (active).

For `Cn1cc(-c2csc(-c3c[nH]c4ccc(F)cc34)n2)c2cccnc21`, the growth is 50.4% with NCI-H23 lung; 59.7% in the test on NCI-H226 lung; 74.8% with NCI-H322M lung; 43.2% in the test on HOP-62 NSCLC; 11.4% with NCI-H460 lung; 71.9% with HOP-92 NSCLC. The growth in the test on NCI-H522 lung is 12.6%; in the test with A549/ATCC NSCLC, 46.5%; in the test with 786-0 renal it was 66.6%; in the test with COLO 205 colon, 35.6%; with DU-145 prostate, 61.9%; with K-562 leukemia it was 19.8%. Further, the growth was 50.1% in the test on MDA-MB-231 breast; 54.4% in the test on RXF 393 renal; 51.1% with SF-268 CNS; 14.8% in the test on SF-295 CNS; 31% with SF-539 CNS; 63.4% with UACC-257 melanoma. In the test on M14 melanoma, the growth was 13.7%.

Consider `N=c1ccc2nc3c(cc(N)c4ccccc43)oc-2c1`, for which the growth in the test on NCI-H23 lung is -80.4% (active); in the test on NCI-H226 lung it was -61.3% (active); with NCI-H322M lung, -34.2% (active); in the test on HOP-62 NSCLC, -97.7% (active); with NCI-H460 lung, -77.3% (active); with HOP-92 NSCLC, 21.7%. In addition, the growth in the test on NCI-H522 lung is -70.1% (active); in the test with A549/ATCC NSCLC, -44% (active); in the test on 786-0 renal it was -90.7% (active); in the test on COLO 205 colon, -100% (active); with DU-145 prostate it was -100% (active); in the test with K-562 leukemia, -67.3% (active). For the same compound, the growth was -91.5% (active) in the test on MALME-3M melanoma; -52.8% (active) with MDA-MB-231 breast; -59.2% (active) in the test with SF-268 CNS; -69.8% (active) with SF-295 CNS; -98.9% (active) in the test with SF-539 CNS; -91.5% (active) in the test on UACC-257 melanoma. The growth with M14 melanoma is -100% (active).

Take `c1ccc(C2Cc3ccccc3C2=NC2CCCCC2)cc1` (configuration not stated): the growth in the test with NCI-H23 lung was 98.1%; in the test with NCI-H226 lung, 100%; in the test on NCI-H322M lung it was 102%; in the test on HOP-62 NSCLC, 113%; in the test on NCI-H460 lung, 116%; with HOP-92 NSCLC it was 68.4%. The growth in the test with NCI-H522 lung is 88.8%; with A549/ATCC NSCLC it was 103%; in the test with 786-0 renal it was 97.5%; in the test on COLO 205 colon, 115%; in the test on DU-145 prostate, 115%; with K-562 leukemia, 99.6%. Besides, the growth is 116% in the test on MALME-3M melanoma; 97.2% with MDA-MB-231 breast; 110% in the test with RXF 393 renal; 102% in the test on SF-268 CNS; 89.3% in the test on SF-539 CNS; 110% in the test on UACC-257 melanoma. In the test on M14 melanoma, the growth is 91.7%.

As to `Nc1c(Cl)cc(N=Nc2ccccc2)cc1Cl`, the growth in the test on NCI-H23 lung was 88%; in the test on NCI-H226 lung, 55.2%; with NCI-H322M lung, 86.7%; in the test on HOP-62 NSCLC, 91.4%; in the test with NCI-H460 lung, 65.1%; with HOP-92 NSCLC, 57.7%. Further, the growth is 96.8% with NCI-H522 lung; 88.2% in the test on A549/ATCC NSCLC; 101% with 786-0 renal; 97.5% in the test with COLO 205 colon; 101% in the test on DU-145 prostate; 92.5% with K-562 leukemia. Besides, the growth was 84.2% in the test on MDA-MB-231 breast; 108% in the test with RXF 393 renal; 102% with SF-268 CNS; 89.7% with SF-295 CNS; 103% with SF-539 CNS; 100% in the test with UACC-257 melanoma. Moreover, in the test with M14 melanoma, the growth is 105%.

Regarding `CC(C)=CCC/C(C)=C/CC/C(C)=C/CSC[C@H](NC(=O)CCCCCN1CCN(C)CC1)C(=O)NC1CCCCCC1`, the growth in the test with NCI-H23 lung is 58.1%; with NCI-H226 lung, 82.1%; in the test with NCI-H322M lung, 88.7%; in the test with HOP-62 NSCLC, 91.7%; with NCI-H460 lung it was 2.84% (active); with HOP-92 NSCLC, 32.6%. The growth is 59.8% in the test with NCI-H522 lung; 64.2% in the test on A549/ATCC NSCLC; 75.9% with 786-0 renal; -71% (active) with COLO 205 colon; 53% with DU-145 prostate; -17.4% (active) with K-562 leukemia. In addition, the growth was -13.7% (active) in the test with MALME-3M melanoma; -89.1% (active) with MDA-MB-231 breast; 80.3% in the test with RXF 393 renal; 75.1% in the test with SF-268 CNS; 82.9% with SF-539 CNS; 76.2% in the test with UACC-257 melanoma. The growth with M14 melanoma was 83.7%.
